# Test results taken from PubChem BioAssay (EPA / NIEHS).
# Inconclusive results are not listed. Activity calls are given as the source filed them. Rule for the calls: active = hit-call score of the fitted dose curve at least 0.9, where 1 is the maximum; inconclusive = response in the unintended direction; inactive = score below 0.9.
# Target: Ratio of Nucleoli Translocation and Cytoplasm, AR (gene 367) (UniProt P10275)
# Test: UPITT_HCI_U2OS_AR_TIF2_Nucleoli_Cytoplasm_Ratio_Antagonist: University of Pittsburgh U2OS Androgen Receptor-Transcriptional Intermediary Factor 2 (AR-TIF2) Antagonism High Content Imaging Assay for Ratio of Nucleoli Translocation and Cytoplasm (AID 2283999);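 note: antagonists lower the DHT-driven ratio of nucleolar to cytoplasmic red signal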
# From the text: UPITT_AR_TIF2_PPIB is a cell-based, high-content imaging assay that uses U2OS, a human osteosarcoma cell line, expressing a human androgen receptor fused to red fluorescent protein and the coactivator TIF2 fused to green fluorescent protein. UPITT_HCI_U2OS_AR_TIF2_Nucleoli_Cytoplasm_Ratio_Antagonist is one of four assay components measured from the UPITT_AR_TIF2_PPIB assay. It is designed to make measurements of the ratio of red fluorescence localized in the nucleolar region of the cell nucleus to red fluorescence localized in the cytoplasm as detected with high-content fluorescent imaging.Data from the assay component UPITT_HCI_U2OS_AR_TIF2_Nucleoli_Cytoplasm_Ratio_Antagonist was analyzed into 1 assay endpoint. This assay endpoint, UPITT_HCI_U2OS_AR_TIF2_Nucleoli_Cytoplasm_Ratio_Antagonist, was analyzed in the positive analysis fitting direction relative to DHT as the baseline of activity. Using a type of binding reporter, measures of receptor for loss-of-signal activity can be used to understand the binding at the pathway-level as it relates to the gene AR.
# Daughter plates containing 2 uL of 10 mM compounds in DMSO were prepared and replicated from the 384-well Library of Pharmacologically Active Compounds (LOPAC) master plates using the Bravo outfitted with a 384-well transfer head. Aluminum adhesive plate seals were applied with an Abgene Seal-IT 100 (Rochester, NY) plate sealer, and the plates were stored at -20 C in a Matrical MatriMinistore (Spokane, WA) automated compound storage and retrieval system. For screening, LOPAC daughter plates were withdrawn from -20C storage, thawed to ambient temperature, centrifuged 1-2 min at 50 g, and the plate seals were removed before the transfer of 98 uL of serum-free tissue culture medium (SFM) into wells using the BioTek Microflo liquid handler (BioTek, Winooski, VT) to generate a 200 uM intermediate stock concentration of library compounds (2.0% DMSO). The diluted compounds were mixed by repeated aspiration and dispensation using a 384-well P30 dispensing head on the Evolution P3 (EP3) liquid handling platform (PerkinElmer, Waltham, MA) and then 5 uL of diluted compounds was transferred to the wells of assay plates. In the LOPAC screen, compounds were individually tested at a final concentration of 20 uM (0.2% DMSO). After the diluted compounds had been transferred from the daughter plates to the primary HCS assay plates, aluminum adhesive plate seals were applied and the diluted daughter plates were stored frozen at -20C. To confirm active compounds identified in the primary screen, we withdrew the LOPAC daughter plates containing the 200 uM intermediate concentration of library compounds (2.0% DMSO) from -20C storage, thawed them to ambient temperature, centrifuged them for 1-2 min at 50 g, and removed the plate seals. A work list was generated to direct the Multiprobe Janus liquid handling platform (PerkinElmer) to cherry pick 75 uL from the wells of the diluted daughter plates that were flagged active in the primary screen and to reformat these into a 384-well plate hit confirmation daughter plate. Five microliters of primary HCS active compounds was then transferred into triplicate wells of assay plates using a 384-well P30 dispensing head on the Evolution P3 (EP3) liquid handling platform (PerkinElmer). […] Daughter plates containing 2 uL of the serially diluted compounds in DMSO were prepared and replicated from the 384-well serial dilution master plates using the Bravo outfitted with a 384-well transfer head. Aluminum adhesive plate seals were applied and plates were stored at -20C. For testing in the bioassays, daughter plates were withdrawn from -20C storage, thawed to ambient temperature, centrifuged for 1-2 min at 50 g, and the plate seals were removed before the transfer of 38 uL of SFM into wells using the BioTek Microflo liquid handler (BioTek) to generate an intermediate stock concentration of library compounds ranging from 1.95 to 500 uM (5.0% DMSO). […]
# Ratio of Nucleoli Translocation and Cytoplasm, AR (gene 367), sequence (P10275 whole entry, looked up): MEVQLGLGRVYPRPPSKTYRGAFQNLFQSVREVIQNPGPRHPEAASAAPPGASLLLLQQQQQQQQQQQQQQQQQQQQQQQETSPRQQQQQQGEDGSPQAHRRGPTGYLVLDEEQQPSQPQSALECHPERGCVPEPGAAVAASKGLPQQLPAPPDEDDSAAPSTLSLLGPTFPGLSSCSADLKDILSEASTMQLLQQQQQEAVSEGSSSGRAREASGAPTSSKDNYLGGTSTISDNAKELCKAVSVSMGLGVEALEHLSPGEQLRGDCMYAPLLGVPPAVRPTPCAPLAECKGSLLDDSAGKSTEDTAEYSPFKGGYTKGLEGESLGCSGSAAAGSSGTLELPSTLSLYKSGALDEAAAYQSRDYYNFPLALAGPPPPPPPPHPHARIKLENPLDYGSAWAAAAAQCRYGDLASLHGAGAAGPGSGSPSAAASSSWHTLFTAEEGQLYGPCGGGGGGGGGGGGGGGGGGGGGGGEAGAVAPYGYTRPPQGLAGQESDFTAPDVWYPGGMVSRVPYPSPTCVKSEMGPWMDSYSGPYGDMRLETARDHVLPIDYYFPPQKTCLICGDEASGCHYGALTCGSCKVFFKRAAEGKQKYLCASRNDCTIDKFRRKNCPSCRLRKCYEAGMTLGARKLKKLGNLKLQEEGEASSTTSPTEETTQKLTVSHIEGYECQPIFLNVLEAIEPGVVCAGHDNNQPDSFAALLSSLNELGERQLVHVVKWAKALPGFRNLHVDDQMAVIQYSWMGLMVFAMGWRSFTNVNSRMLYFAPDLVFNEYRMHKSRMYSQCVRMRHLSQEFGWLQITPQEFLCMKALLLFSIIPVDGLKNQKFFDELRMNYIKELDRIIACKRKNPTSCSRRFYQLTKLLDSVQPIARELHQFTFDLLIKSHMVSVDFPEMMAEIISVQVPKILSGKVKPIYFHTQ
SMILES,AC50,outcome
NC(=NCCCCCCN=C(N)/N=C(\N)Nc1ccc(Cl)cc1)/N=C(\N)Nc1ccc(Cl)cc1,11.6 µM (active),
Cc1cc(C(=C2C=CC(=Nc3ccc(S(=O)(=O)O)cc3)C=C2)c2ccc(Nc3ccc(S(=O)(=O)O)cc3)cc2)cc(S(=O)(=O)O)c1N,,inactive
O=C(NCc1ncc(C(F)(F)F)cc1Cl)c1c(Cl)cccc1Cl,,inactive
CC(O)COc1ccccc1 (stereo unspecified),,inactive
CC1COCc2cc3c(cc21)C(C)(C)C(C)C3(C)C (stereo unspecified),,inactive
COc1cc([N+](=O)[O-])ccc1N,,inactive
CCCCCCc1ccc(N)cc1,,inactive
O=C(c1ccccc1)c1ccccc1,,inactive
CCCCCCC(C)(C)C(=O)O,,inactive
CCCCCc1ccc(O)cc1,86.1 µM (active),
CCCCc1ccc2ccccc2c1S(=O)(=O)O,,inactive
